# According to PubChem BioAssay (NCATS):
# Results filed as inconclusive are left out. A call without a number means that no potency is given here. Active and inactive are the calls of the source. Calls follow the shape of the dose curve; as a rule, active = well fitted inhibition curve with a large enough effect; inconclusive = small, poorly fitted or top-dose-only effect; inactive = flat fitted curve, though single readings scatter.
# Biological target: Calcium and integrin-binding protein 1 (Homo sapiens) (UniProt Q99828)
# Assay: Primary qHTS for Identification of Calcium Integrin Binding Protein 1 (CIB1) Competitor (AID 1508620);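 also: GST tagged CIB1 binding a fluorescein labelled alphaIIb integrin peptide tracer; top concentration of the series differs between compounds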
# Settings: CIB1-GST / FITC-alphaIIb peptide fluorescence polarization; series mostly up to 114 µM
# Description: Assay Provider: Ulhas P. Naik, PhD Sidney Kimmel Medical College Thomas Jefferson University, Philadelphia, PA Primary function of platelets is to maintain hemostasis. At the site of vascular injury, platelets adhere to adhesive proteins such as collagen and von Willebrand factor. Adherent platelets are activated and generate soluble platelet agonists such as thrombin, ADP and thromboxane A2. Following exposure of circulating platelets to these agonists, results in platelet shape change, granule secretion and activation of platelet integrin alphaIIb-beta3. Ligand binding to activated integrin alphaIIb-beta3 triggers outside-in signaling, leading to platelet aggregation, stabilization of platelet plug, and clot retraction. Upon atherosclerotic plaque rupture also causes platelet plug formation, which underlies a number of cardiovascular diseases such as myocardial infraction and stroke. A number of anti-platelet drugs such as aspirin, clopidogrel, prasugrel, vorapaxar, and eptifibatide are currently available to prevent the thrombotic complications. However, these anti-platelet agents have several limitations including inherent variability in individual responses, developing resistance, and serious bleeding side effects. For these reasons they are not suitable for long-term protection. Based on the experiences with current anti-platelet drugs, it appears that the most useful therapeutic approach is to intersect the secondary responses such as integrin outside-in signaling or recruitment of platelets by TxA2 and secreted ADP. Compounds, which can largely preserve the primary hemostatic function of platelets but inhibit secondary response will be most desired therapeutic agents for treatment of cardiovascular disease. CIB1 is a calcium integrin binding protein, which specifically interact with the alphaIIb subunit of integrin alphaIIb-beta3. Binding of CIB1 to alphaIIb regulates the outside-in signaling in platelets, which is needed for thrombus stabilization and thrombus growth. […] Therefore, we propose that discovery of a small molecule that can prevent the association of CIB1 and alphaIIb-beta3 will be a potential anti-platelet agent that can block the thrombus formation without undue effect on hemostasis. Reference: [1] Naik MU, Nigam A, Manrai P, et al. CIB1 deficiency results in impaired thrombosis: the potential role of CIB1 in outside-in signaling through integrin alpha IIb beta 3. J Thromb Haemost.
# PROTOCOL TABLES SEQUENCE No. (1, 2, 3, etc.); […] (e.g., Cells, Incubation, Reagent, etc.); VALUE and DESCRIPTION. 1; Reagent; 3 uL; Protein or buffer (4/3x) 2; Compound; 46 nL; Control inhibitor / compound library 3; Time; 15 min; Room temperature incubation 4; Reagent; 1 uL; Fluorescent labeled peptide (4x) 5; Time; 1000 rpm; Centrifuge 6; Time; 15 min; Room temperature incubation 7; Detection; Ex 480/ Em 540; ViewLux Fluorescence Read NOTES (numbers refer to sequence above) 1; Protein Mixture: C1B1-GST (final concentrations of 1 uM). […] 3; Room temperature incubation. 4; Fluorescent Labeled Peptide: FITC-aIIb (final concentration of 100 nM). Sequence of alphaIIb peptide: Acetyl-[…]-FITC (purity is 95.83%). 5; Centrifuge 1000 rpm (164 g) for 15 seconds. 6; Room temperature incubation. 7; ViewLux Fluorescent Polization Read: excitation = 480(20) / emission = 540(25) S and P; FITC Dichroic mirror.
# Sequence of Calcium and integrin-binding protein 1 (Homo sapiens) (Q99828 whole entry, looked up): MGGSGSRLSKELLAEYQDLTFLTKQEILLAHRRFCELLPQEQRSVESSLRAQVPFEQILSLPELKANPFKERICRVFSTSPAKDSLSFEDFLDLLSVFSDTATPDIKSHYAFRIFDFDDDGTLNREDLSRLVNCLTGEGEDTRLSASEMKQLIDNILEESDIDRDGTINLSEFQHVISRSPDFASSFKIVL
row,SMILES,Potency
1,O=c1c2ccccc2nc2sc(NCc3ccccc3)nn12,inactive
2,CC(C)Oc1ccccc1C(=O)Nc1nc(-c2ccccc2)cs1,inactive
3,N[C@H]1CCN(c2cnc3c(O)ccc(C(=O)O)c3c2)C1,inactive
4,CC(C)(C)c1ccc(-n2cnc3cc(C(=O)N4CCCCC4)ccc32)cc1,inactive
5,O=C(CSc1nnc(-c2cccc(S(=O)(=O)N3CCCC3)c2)n1-c1ccccc1)Nc1ccc(F)cc1,inactive
6,COc1ccc(-c2ccc(NC(=O)c3cccs3)cn2)cc1,inactive
7,NC(=O)C1CCN(c2nccc(-c3ccc4c(c3)OCCCO4)n2)CC1,inactive
8,Cc1cc2c(s1)c1cnn(Cc3c(F)ccc(C)c3F)c(=O)c1n2C,inactive
9,Cc1ccc(OCCn2c(CCNC(=O)c3cc(F)cc(F)c3)nc3ccccc32)cc1,inactive
10,Cc1cccc(-n2cnc3cc(C(=O)N4CC(C)CC(C)C4)ccc32)c1 (stereo not given),inactive
11,CC(=O)Nc1sc2c(c1-c1ccco1)CCNC2,inactive
12,Fc1c(-c2ccc3ncnc(NCc4cccs4)c3c2)ccc2c1OCO2,inactive
13,CC(C)COc1ccc(-c2csc(N3CCC(C(N)=O)CC3)n2)cc1,inactive
14,NC(=O)C1CCN(c2nc(-c3cccnc3)cs2)CC1,inactive
15,Cc1ccc(NC(=O)CSc2nnc(-c3cccc([S+](=O)([O-])N4CCCC4)c3)n2-c2c(C)cccc2C)cc1,inactive
16,CC(C)Oc1ccc(-c2csc(N3CCC(C(N)=O)CC3)n2)cc1,inactive
17,O=C(CCc1ccccc1Br)NCCc1nc2ccccc2[nH]1,inactive
18,c1cc2c(cc1CNc1ccc(N3CCOCC3)cc1)OCO2,inactive
19,Cc1ccc(/C=C/C(=O)Nc2cccc([S+](=O)([O-])Nc3ccccc3F)c2)cc1,inactive
20,COC(=O)c1ccc2c(c1)S(=O)(=O)NC2=O,inactive

row,SMILES,Potency
1,CC(=O)N1CCc2cc(-c3nc(NC(=O)Cc4ccc5c(c4)OCO5)sc3C)ccc21,inactive
2,CN1CCN(c2nn3c(=O)c4ccccc4nc3s2)CC1,inactive
3,Cn1ccc2cc(-c3csc(N4CCC(C(N)=O)CC4)n3)ccc21,inactive
4,CC(C)c1ccccc1-c1ncc(F)c(NCC2CCN(c3cccnc3)CC2)n1,inactive
5,Cc1ccnc(NC(=S)N2CCN(c3cccc(C(F)(F)F)n3)CC2)c1,inactive
6,COc1cccc(CNc2ccc(S(=O)(=O)Nc3ccc(N4CCNCC4)cc3)cc2)c1O,inactive
7,Cc1c(C(=O)OCC2CCCO2)[nH]c2c1C(=O)CCC2 (stereo not given),inactive
8,Oc1ccc(/C=C/c2ccccc2)c2cccnc12,inactive
9,O=C(N/C=C/c1ccccc1)c1cccc([S+](=O)([O-])Nc2ccccc2F)c1,inactive
10,CC(=O)c1ccc(N2CCN(S(=O)(=O)c3ccc4c(c3)CC(=O)N4)CC2)cc1,inactive
11,Cc1ccc(-c2ccc(=O)n(CC(=O)N(C)C(C)C(C)C)n2)cc1 (stereo not given),inactive
12,Cc1ccc(NS(=O)(=O)c2ccc(-c3ccccc3)cc2)cc1C,inactive
13,O=C(Nc1ccc(F)c(C(F)(F)F)c1)Nc1nc(-c2ccncc2)cs1,inactive
14,O=C(/C=C/c1ccc2c(c1)OCO2)Nc1cccc([S+](=O)([O-])Nc2ccccc2F)c1,inactive
15,CN(C)c1ccc(C2N=C(Nc3nc4ccccc4o3)NC3=C2C(=O)CCC3)cc1 (stereo not given),inactive
16,Oc1cccc2cc(CNc3ccccc3F)cnc12,inactive
17,Fc1cc(Nc2nc(-c3ccncc3)nc3ccccc23)ccc1-c1ccc(F)c(F)c1F,inactive
18,CCCCN(C)C(=O)Cn1nc(-c2cccc(C)c2)ccc1=O,inactive
19,CCOC(=O)c1c(/C=N/Nc2ccccc2)c2sc(C)cc2n1C,inactive
20,Cc1cc2c(s1)c1cnn(Cc3ccc(-c4ccccc4)cc3)c(=O)c1n2C,inactive
